Reference: PubChem BioAssay (NCI)
Compounds without any hit were thinned out: in the full panel of roughly 83,000, 20% have a hit.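 Plates (96-well) were seeded with cells, treated with compound at one concentration, and incubated for 48 hours before percent growth was determined.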 A number with no mark means an inactive call. Calls of active or inactive are those of the source. The calls were made as follows: active = growth percent below 10; inactive = the rest.

System: KM12 colon
Test: NCI-60 one-dose screen, 48 h (100 = growth as untreated, 0 = no growth, -100 = all killed)
Settings: 10 µM unless noted

SMILES | growth
CC1CCC(n2cnc3c(Cl)ncnc32)O1 (centres undefined) | 106%
N#Cc1cc2[nH]c3ccc(OC(F)(F)F)cc3c2oc1=O | 80.2%
COc1ccc(-c2cnc(-c3ccc(Cl)cc3)[nH]2)cc1OC | 97.3%
COc1ccc2c(CCCCC(c3ccccc3)c3ccccc3)c3[n+](cc2c1OC)CCc1cc2c(cc1-3)OCO2 | -71.5% (active)
